In PubChem BioAssay:
Calls of active or inactive are those of the source. How the calls were made is not given here.

Biological target: Pantothenate synthetase (Mycobacterium tuberculosis (strain ATCC 25618 / H37Rv)) (UniProt P9WIL5)
Assay: Coupled enzyme confirmation of inhibitors against recombinant Mtb PanC (AID 375);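 further: 0% = full reaction with vehicle and 100% = no enzyme background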
Conditions: coupled enzyme assay; at 10 µM, stronger effect = higher value

Pantothenate synthetase (Mycobacterium tuberculosis (strain ATCC 25618 / H37Rv)), sequence (P9WIL5 whole entry, looked up): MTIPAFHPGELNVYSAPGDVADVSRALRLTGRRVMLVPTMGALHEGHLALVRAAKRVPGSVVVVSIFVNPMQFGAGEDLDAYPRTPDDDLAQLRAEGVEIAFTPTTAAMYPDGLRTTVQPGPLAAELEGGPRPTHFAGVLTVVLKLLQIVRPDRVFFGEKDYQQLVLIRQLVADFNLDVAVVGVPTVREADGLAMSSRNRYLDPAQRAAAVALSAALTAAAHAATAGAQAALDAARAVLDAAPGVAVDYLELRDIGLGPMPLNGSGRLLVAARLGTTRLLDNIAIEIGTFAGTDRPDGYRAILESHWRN

Row | SMILES | inhibition
1 | CCC(=O)N(Cc1cc2c(C)ccc(C)c2[nH]c1=O)C1CCCCC1 | 0% (inactive)
2 | CCCCN(C)CCCNC(=O)CC1Oc2ccccc2NC1=O (centres undefined) | 6% (inactive)
3 | CCCCSc1nnc([C@H](C)NC(=O)OC(C)(C)C)o1 | 2% (inactive)
4 | Cc1ccc(-c2noc(C3CCCN(C(=O)c4ccc(F)cc4F)C3)n2)cc1 (centres undefined) | 0% (inactive)
5 | C=CCn1cc(C(=O)NCCOC)c(=O)c2cc(S(=O)(=O)N(CC)CC)ccc21 | 0% (inactive)
6 | Cc1ccc(S(=O)(=O)C2(C(=O)N3CCCCCC3)CC2)cc1 | 0% (inactive)
7 | CC(Sc1nnc(-c2cc3ccccc3o2)n1-c1ccccc1)C(=O)O (centres undefined) | 12% (inactive)
8 | CCOC(=O)c1cc2ccc(OC)c(OC)c2c(=O)s1 | 0% (inactive)
9 | COc1ccccc1N1CCN(c2cc(N3CCCC3)nc(C)n2)CC1 | 0% (inactive)
10 | CSc1nnc(-c2ccc(NC(=O)CCc3ccccc3)cc2)n1C | 0% (inactive)
11 | O=C(c1cccc(C(=O)N2CCN(c3ccccc3)CC2)c1)N1CCN(c2ccccc2)CC1 | 0% (inactive)
12 | Cc1cc(C)n2cc(CSc3nnnn3C)nc2n1 | 0% (inactive)
13 | Cc1oc2cc(O)ccc2c(=O)c1-c1cnn(-c2ccccc2)c1 | 5% (inactive)
14 | CN1CC=C2C(C#N)=C(N)C(C#N)(C#N)C(c3cccc(Cl)c3Cl)C2C1 (centres undefined) | 0% (inactive)
15 | Cc1ccc(-c2ccc(=O)n(CCC(=O)NCc3ccccn3)n2)cc1 | 4% (inactive)
16 | CC[N+](C)(C)Cc1ccccc1Br | 0% (inactive)
17 | COc1ccc(C2C(C(=O)Nc3cccnc3)=C(C)Nc3nc(-c4cccs4)nn32)cc1OC (centres undefined) | 6% (inactive)
18 | CCn1nnnc1NCc1cccn1C | 5% (inactive)
19 | COc1cccc2c1C(=O)c1c(O)c3c(c(O)c1C2=O)C[C@@](O)(C(=O)CO)C[C@@H]3O[C@H]1C[C@H](N)[C@H](O)[C@H](C)O1 | 5% (inactive)
20 | CC1(C)CC(=O)c2cc(OCC(=O)NCCCN3CCN(c4ccccc4F)CC3)ccc2O1 | 0% (inactive)

Row | SMILES | inhibition
21 | O=C(Nc1cccc(F)c1)N1CC=C(n2c(=O)[nH]c3ccccc32)CC1 | 5% (inactive)
22 | C#CC1(O)CC(C)N(C)C(C)C1 (centres undefined) | 6% (inactive)
23 | Cc1cc(NC(=O)CSc2ccc3nnc(-c4cccc(F)c4)n3n2)no1 | 0% (inactive)
24 | Cc1cccn2c(=O)c3cc(C(=O)N4CCCc5ccccc54)n(C)c3nc12 | 0% (inactive)
25 | CCOC(=O)c1c(NC(=O)COC(=O)c2c(C)noc2C)sc2c1CCC2 | 1% (inactive)
26 | COc1ccc(NC(=O)CC2Oc3ccccc3NC2=O)cc1 (centres undefined) | 0% (inactive)
27 | CCSC1=C(C#N)C(c2ccccc2OC)CC(=O)N1 (centres undefined) | 4% (inactive)
28 | COC(=O)c1cc2oc(C)cc2n1CC(=O)Nc1ccc(C)c(C)c1 | 0% (inactive)
29 | O=C(C1CCCCC1)N1CCC(c2nc3c(nnn3Cc3ccccc3Cl)c(=O)[nH]2)CC1 | 4% (inactive)
30 | COc1c2ccoc2nc2c(OC)c(OCC(O)C(C)(C)O)ccc12 (centres undefined) | 0% (inactive)
31 | CC1(C)CC(=O)C2=C(C1)Nc1nc(SCCN3CCOCC3)[nH]c(=O)c1C2c1cccs1 (centres undefined) | 2% (inactive)
32 | Cn1c(-c2cc(Br)ccc2O)n[nH]c1=S | 2% (inactive)
33 | COc1ccc(OC)c(CNC(=O)CCN2C(=O)COc3ccccc32)c1 | 5% (inactive)
34 | CCOC(=O)c1c(C)[nH]c(C(=O)Cn2c(=O)oc3ccccc32)c1C | 4% (inactive)
35 | COc1ccc(S(=O)(=O)N2CCCC2C(=O)Nc2ccc(C)cc2)cc1 (centres undefined) | 0% (inactive)
36 | Cn1c(SCC(N)=O)nnc1C1CCN(S(=O)(=O)c2ccccc2C(F)(F)F)CC1 | 0% (inactive)
37 | CCN1CCN(C(=O)N[C@@H](C(=O)N[C@@H]2C(=O)N3[C@@H]2SC(C)(C)[C@@H]3C(=O)O)c2ccccc2)C(=O)C1=O | 2% (inactive)
38 | CCOC(=O)N1CCN(c2nc(-c3ccc(Cl)cc3)cs2)CC1 | 0% (inactive)
39 | N/C(=N/O)c1nc(N2CCCCC2)nc(N2CCCCC2)n1 | 0% (inactive)
